POLK inh = blocks human DNA polymerase kappa activity | Q9UBT6 | purified Pol kappa, fluorescent DNA synthesis assay, 10 min | Potency, µM (doses to about 107 µM), most hits filed as inhibitors | actives 0.53% (n = 400,000)
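Readout: fluorescence, taken kinetically at 0 and 10 min. Conditions: 10 nM Pol kappa, 15 min RT compound preincubation, 50 nM substrate final. Controls: enzyme-free buffer wells.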
POLH inh = blocks human DNA polymerase eta activity | Q9Y253 | recombinant Pol eta, fluorescent DNA replication assay | Potency, µM (doses to about 114 µM), hits mostly inhibitors | actives 1.2% (n = 390,000) | AID 588591
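Fluorescent replication assay: 50 nM final substrate added after a 15 min room-temperature compound preincubation with 10 nM enzyme. Signal taken at 0 min and again at 10 min.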
POLB inh = blocks human DNA polymerase beta activity | P06746 | Pol beta primer extension/strand displacement, fluorescence kinetic | Potency, µM (titrated, usually from 114 µM), actives largely listed as inhibitors | actives 1.3% (n = 340,000) | AID 485314
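Homogeneous kinetic assay of primer extension and strand displacement by 10 nM Pol beta, preincubated 15 min at room temperature with compound before 50 nM substrate (final) was added. Read at 0 and 10 min; four-parameter Hill fit.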
WRN inhibitor = inhibitors of human WRN helicase. WRN helicase unwinding, fluorescent forked duplex, kinetic. Potency, µM (highest dose often 114 µM), hits mostly inhibitors. actives 0.46% (n = 360,000). AID 651768; also: nearly all actives have a fitted effect of over 55% in size
Target sequence (Q14191 whole entry, looked up): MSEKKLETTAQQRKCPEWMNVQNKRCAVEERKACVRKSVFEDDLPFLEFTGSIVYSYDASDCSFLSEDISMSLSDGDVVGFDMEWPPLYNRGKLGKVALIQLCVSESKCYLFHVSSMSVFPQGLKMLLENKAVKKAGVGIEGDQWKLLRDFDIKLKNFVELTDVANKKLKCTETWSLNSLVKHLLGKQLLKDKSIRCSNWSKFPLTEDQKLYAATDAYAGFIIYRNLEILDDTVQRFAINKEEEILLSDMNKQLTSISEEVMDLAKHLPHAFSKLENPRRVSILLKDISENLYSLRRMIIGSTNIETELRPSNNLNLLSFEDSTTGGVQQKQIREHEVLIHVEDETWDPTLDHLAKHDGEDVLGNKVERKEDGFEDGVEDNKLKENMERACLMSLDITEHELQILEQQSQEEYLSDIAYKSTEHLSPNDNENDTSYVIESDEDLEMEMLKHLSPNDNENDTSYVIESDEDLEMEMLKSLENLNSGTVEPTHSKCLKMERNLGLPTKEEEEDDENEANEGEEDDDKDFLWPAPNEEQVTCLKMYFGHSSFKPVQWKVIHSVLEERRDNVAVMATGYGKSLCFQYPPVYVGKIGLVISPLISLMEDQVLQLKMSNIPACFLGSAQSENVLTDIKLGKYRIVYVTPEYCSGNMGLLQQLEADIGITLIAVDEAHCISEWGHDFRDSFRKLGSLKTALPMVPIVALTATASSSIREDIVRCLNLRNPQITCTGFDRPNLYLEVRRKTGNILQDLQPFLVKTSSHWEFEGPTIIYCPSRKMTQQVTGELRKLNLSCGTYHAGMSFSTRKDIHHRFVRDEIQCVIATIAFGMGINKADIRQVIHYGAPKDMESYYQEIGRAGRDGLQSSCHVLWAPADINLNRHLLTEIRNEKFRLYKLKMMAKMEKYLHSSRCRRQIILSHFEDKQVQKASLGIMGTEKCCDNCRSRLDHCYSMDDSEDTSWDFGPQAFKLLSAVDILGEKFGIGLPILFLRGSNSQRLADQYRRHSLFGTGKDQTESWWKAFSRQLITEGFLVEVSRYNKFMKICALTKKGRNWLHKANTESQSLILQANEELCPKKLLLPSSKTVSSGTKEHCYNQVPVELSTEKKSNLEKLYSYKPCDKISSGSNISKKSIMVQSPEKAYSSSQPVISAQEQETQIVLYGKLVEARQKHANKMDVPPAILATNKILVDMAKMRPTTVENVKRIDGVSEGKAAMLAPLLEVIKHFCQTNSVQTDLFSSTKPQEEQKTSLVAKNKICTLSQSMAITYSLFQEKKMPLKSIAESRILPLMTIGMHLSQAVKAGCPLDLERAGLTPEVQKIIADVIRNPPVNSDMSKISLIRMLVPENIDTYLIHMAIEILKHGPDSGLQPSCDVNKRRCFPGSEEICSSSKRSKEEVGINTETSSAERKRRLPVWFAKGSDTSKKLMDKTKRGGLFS
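Enzyme (20 nM final) and test compound sit together 15 min at room temperature before substrate addition. Substrate is a single-forked duplex oligonucleotide (100 nM) labelled with fluorophore and quencher, with 2 mM ATP; helicase unwinding raises red fluorescence, read kinetically.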
POLI inh = DNA polymerase iota (human) inhibition. Potency, µM (titrated, usually from 115 µM), hits mostly inhibitors. Q9UNA4. Pol iota fluorescent replication assay, 10 min. actives 1% (n = 390,000). AID 588590
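Pol iota at 10 nM preincubated 15 min with compounds at room temperature; reaction started with fluorescent substrate, 50 nM final. Fluorescence read kinetically at 0 and 10 min; buffer-only wells as negative control.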
FEN1 inhibitor = inhibitors of human flap endonuclease 1. Potency, µM (titrated, usually from 114 µM), most hits filed as inhibitors. Recombinant FEN1 flap cleavage, fluorescence, 15 min. actives 0.35% (n = 390,000). P39748. AID 588795; also: nearly all actives have a fitted effect of over 65% in size
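Reaction started by adding substrate (50 nM final) to 10 nM enzyme after 15 min room-temperature compound preincubation. Reads at 0 and 15 min, with data normalized and fitted to a four-parameter Hill equation.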
Numbers stand for hits; n = inactive; u = inconclusive; x = no result given; ! = a repeat was not active; [ ] = dose if it differs, or a comment. An excerpt weighted towards active compounds, which were near 2.4% of everything screened. Calls follow the shape of the dose curve; as a rule, active = well fitted curve in the direction sought with a large enough effect; inconclusive = small, poorly fitted or top-dose-only effect, or another doubt; inactive = no such curve, though single readings can be large; an effect the other way counts as inactive or inconclusive.

SMILES	POLK inh	POLH inh	POLB inh	WRN inhibitor	POLI inh	FEN1 inhibitor
C[C@]12CC[C@@H]3c4ccc(O)cc4C[C@@H](CCCCCCCCCS(=O)CCCC(F)(F)C(F)(F)F)[C@H]3[C@@H]1CC[C@@H]2O (stereo not given in full)	n	x	x	x	x	x
CC(C)Oc1cccc(C(=O)C2CCCN(Cc3ccon3)C2)c1 (stereo not given)	n	n	n	n	n	n
COC[C@H]1OC(=O)c2coc3c2[C@@]1(C)C1=C(C3=O)[C@H]2CCC(=O)[C@@]2(C)C[C@H]1OC(C)=O	n[19.4 µM]	x	x	x	x	x
COC1C(OC(=O)c2ccc(C)[nH]2)C(O)C(Oc2ccc3c(O)c(NC(=O)c4ccc(O)c(CC=C(C)C)c4)c(=O)oc3c2Cl)OC1(C)C (stereo not given)	n	u	44.7µM	n	n	n
CC(C)=CCCC1(C)C=Cc2c(O)c3c(c(CC=C(C)C)c2O1)OC12C(CC4CC1C(C)(C)OC2(C/C=C(/C)C(=O)O)C4O)C3=O (stereo not given)	n	x	x	x	x	x
C=C(C)[C@]12C[C@@H](C)[C@@]34OC(Cc5ccccc5)(O[C@@H]1[C@@H]3C=C(COC(=O)Cc1cc(I)c(O)c(OC)c1)C[C@]1(O)C(=O)C(C)=C[C@@H]41)O2	n	x	x	x	x	x
C/C=C(\C)C(=O)OC1C(C)=C2C(C1OC(=O)CCCCC)C(C)(OC(C)=O)CC(OC(=O)CCC)C1(O)C2OC(=O)C1(C)O (stereo not given)	x	x	25.1µM	x	x	x
Cc1ccc(N2C(=O)NC(=O)/C(=C\c3cn(CC(=O)O)c4ccccc34)C2=O)cc1	n	u	n	n[11.6 µM]	31.6µM	n
O=C(O)COc1ccc(Br)cc1C(c1c(C(=O)O)[nH]c2ccccc12)c1c(C(=O)O)[nH]c2ccccc12	u	89.1µM	n	n	u	u
CC[C@]1(O)CC(O[C@@H]2CC(N(C)C)C(O)C(C)O2)c2c(cc3c(c2O)C(=O)c2c(O)cccc2C3=O)C1C(=O)OC (stereo not given in full)	6.31µM	x	x	x	x	x
CCc1ccc(N2NC(=O)/C(=C/C=C/c3ccco3)C2=O)cc1	u	u	u	u	17.8µM	n
COC(=O)C1=C(C(=O)OC)C2OC1c1cc3ccccc3cc12	n	n	x	39.8µM	n	n
O=c1[nH]c(=O)n(Cc2ccco2)c(O)c1C=NCc1ccco1	n	89.1µM	u	n[11.6 µM]	39.8µM	n
O=c1c2ccccc2nc(-c2ccco2)n1-c1ccc(Br)cc1	n	n	n	n	n	n
COc1ccc(C(=O)C2CCCN(Cc3ccon3)C2)c(OC)c1 (stereo not given)	u	u	n	n	89.1µM	n
C[C@@H]1O[C@H](O[C@H]2C[C@@H](O)[C@@]3(CO)[C@H]4[C@@H](O)C[C@]5(C)[C@@H](C6=CC(=O)OC6)CC[C@]5(O)[C@H]4CC[C@]3(O)C2)[C@@H](O)[C@H](O)[C@@H]1O	n[12 µM]	x	x	x	x	x
Cc1cc(/C=C2/C(=O)NC(=O)N(C)C2=O)c(C)n1-c1ccccc1	n	n	n	n	n	n
S=c1[nH]nc(-c2ccco2)n1Cc1ccccc1	n	n	31.6µM	n	n	n
Cc1nn(C)c(C)c1-c1cccc2c1CCC(N(C)C)C2 (stereo not given)	n	x	x	x	x	x
O=c1[nH]c(=S)[nH]c(O)c1N=Nc1ccc(S(=O)(=O)N2CCOCC2)cc1	n	50.1µM	u	n[11.6 µM]	u	n
NCC(O)c1cc(O)c(O)cc1F (stereo not given)	u	n	n	n	28.2µM	n
CCN1C(=O)C(=Cc2cc(C)n(C3CC3)c2C)C(=O)N(CC)C1=S	n	n	n	n	n	n
CNC(CC(C)C)C(=O)NC1C(=O)NC(CC(N)=O)C(=O)NC2C(=O)NC3C(=O)NC(C(=O)NC(C(=O)O)c4cc(O)cc(O)c4-c4cc3ccc4O)C(O)c3ccc(c(Cl)c3)Oc3cc2cc(c3OC2OC(CO)C(O)C(O)C2OC2CC(C)(N)C(O)C(C)O2)Oc2ccc(cc2Cl)C1O (stereo not given)	n	n	x	n	n	n
O=[N+]([O-])c1ccc(NCc2ccccc2)c2nonc12	n	n	n	n	31.6µM	n
COC(=O)Cn1cc(/C=C2\C(=O)NC(=O)N(c3ccccc3)C2=O)c2ccccc21	n	n	n	n	u	u
SMILES	POLK inh	POLH inh	POLB inh	WRN inhibitor	POLI inh	FEN1 inhibitor
COc1cccc(N2C(=O)NC(=O)/C(=C/c3ccc4c5c(cccc35)CC4)C2=O)c1	x	x	n	x	x	x
CCN1C(=O)C(=Cc2ccc(C)s2)C(=O)N(CC)C1=S	n	25.1µM	u	u	n	n
O=c1[nH]c(=S)n(-c2ccccc2F)c(O)c1C=NCc1ccco1	n	n	n	n	n	n
CC(C)C[C@H](NC(=O)[C@H](Cc1ccccc1)NC(=O)CNC(=O)[C@@H](NC(=O)[C@@H](N)Cc1ccc(O)cc1)[C@H](C)O)C(=O)N[C@H](C(=O)O)[C@H](C)O	n[19.4 µM]	x	x	x	x	x
O=c1[nH]c(=S)[nH]c(O)c1N=Nc1cc(S(=O)(=O)Nc2ccc(Cl)cc2)ccc1Cl	n	79.4µM	x	n	u	u
COC(=O)C1=C(c2ccc3ccccc3c2)C[C@@H]2CC[C@H]1N2C	n	n	x	n	n	n
O=c1[nH]c(=O)n(Cc2ccco2)c(O)c1C=NCCN1CCOCC1	n	10µM	n	n	u	n
CCN1C[C@]2(C)CC[C@H](O)[C@@]34[C@@H]5C[C@@H]6[C@@H](OC)C[C@@](O)(C5[C@H]6O)[C@@H](C[C@@H]23)[C@@H]14	x	n	n	x	n	x
C[C@H](CCC(=O)O)C[C@H](C)C[C@H](C)C(=O)/C=C(\O)[C@H](C)C[C@H](C)C/C=C/[C@@H](C)[C@@H](O)[C@@H](C)[C@@H](O)C[C@@H]1CC[C@@](C)([C@H]2CC[C@@](C)([C@@H](C)O)O2)O1	n	x	x	x	x	x
CC1=CC(=O)c2c(O)cccc2C1=O	10µM!	x	x	x	x	x
CC[C@@]1(O)CC(O)c2c(cc3c(c2O)C(=O)c2c(O)ccc(O)c2C3=O)C1C(=O)OC (stereo not given in full)	25.1µM	x	x	x	x	x
CCOc1ccccc1N1C(=O)NC(=O)/C(=C/c2ccc3c4c(cccc24)CC3)C1=O	n	u	n	50.1µM	n	n
Cc1cc(/C=C2/C(=O)NC(=O)N(Cc3ccco3)C2=O)c(C)n1-c1ccccc1O	n	50.1µM	28.2µM	n[11.6 µM]	44.7µM	n
C=CCn1c(O)c(C=NCCCn2ccnc2)c(=O)[nH]c1=O	n	n	0.316µM	n	n	n
O=C(C/C=N\OCc1ccc([N+](=O)[O-])cc1)Nc1ccc(F)cc1F	n	n	n	n	n	n
O=c1[nH]c(O)c(N=Nc2ccc(S(=O)(=O)N3CCOCC3)cc2)c(=O)[nH]1	n	n	u	n	n	n

From PubChem BioAssay
